This is a sample that favours compounds with a hit; in the whole collection about 0.83% have one here.
MLL CXXC-DNA inh: blocks binding of human MLL CXXC domain to DNA; MLL-CXXC / FITC-HOXA9 DNA fluorescence polarization; Potency, µM (highest dose often 115 µM), for the others: top-dose activity change, negative = inhibition, most hits filed as inhibitors; actives 0.037% (n = 290,000); active means well fitted inhibition curve with a large enough effect in the polarisation, with a control signal flat, not every such curve was filed as active; inconclusive means small, poorly fitted or top-dose-only effect, or effect the other way, or a change in a side signal; inactive means no such curve, though single readings can be large or run the other way; the % refers to the polarisation; further: potency means the concentration at half of the fitted maximal effect
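Steps: dispense CXXC domain solution (7 uM) → pin compounds or unlabeled HOX-A9 DNA control → 5 min ambient → add FLSN-HOX-A9 solution (50 nM) → spin → 30 min ambient → fluorescence polarization. Tris pH 7.5/NaCl/DTT/BSA buffer.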
Menin-MLL TR inh: inhibitors of human menin-MLL interaction, mutant MLL peptide. O00255. Menin + Texas Red MLL mutant peptide, fluorescence polarization. Potency, µM (highest dose often 61.6 µM), inactives show at the top dose FP activity change, negative = inhibition, hits mostly inhibitors. actives 0.23% (n = 270,000); active means well fitted inhibition curve with a large enough effect in the polarisation, with a control signal flat, not every such curve was filed as active; inconclusive means small, poorly fitted or top-dose-only effect, or effect the other way, or a change in a side signal; inactive means no such curve, though single readings can be large or run the other way; the % refers to the polarisation; further: potency means the concentration at half of the fitted maximal effect; % of control where 0% means no effect
Six1-Eya2 blk: Six1/Eya2 interaction inhibition. activity change, % (test concentration not listed). actives 0.56% (n = 360,000). Q15475+O00167. AlphaScreen GST-Six1/His-Eya2 binding, biochemical; stronger effect = lower value; in the data active means activity change below about -65%; inconclusive means mostly about -30% to -63%; further: on the % scale 0 is the no-effect control and ±100 the full control effect
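AlphaScreen with GST-Six1 and His-Eya2 (5X mix: 250 nM and 500 nM), glutathione donor and nickel acceptor beads; buffer 50 mM Tris pH 8.0, 300 mM NaCl, 1 mM TCEP; 1 h at 37 C in the dark.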
CtBP-E1A inh: CtBP/E1A binding inhibition | AlphaScreen GST-E1A/His-CtBP binding, 1536-well; stronger effect = lower value | activity change, % (no concentration beside the values) | actives 0.49% (n = 340,000); in the data active means activity change below about -65%; inconclusive means mostly about -30% to -63%; further: on the % scale 0 is the no-effect control and ±100 the full control effect
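AlphaScreen with 125 nM GST-E1A and 125 nM His-CtBP (5X stocks) in Tris pH 8.0, 300 mM NaCl, BSA, Tween 20, TCEP. Compounds preincubated 2 h at 37 deg C, then glutathione donor/nickel acceptor beads added for 1 h at 37 deg C in dark.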
Menin-MLL FL inh: displaces fluorescein MLL peptide from human menin | Fluorescence polarization, fluorescein-MLL peptide displacement from menin | FP activity change, % at 61.4 µM | 290,000 tested, under 10 active; active means well fitted curve in the direction sought with a large enough effect in the polarisation, not every such curve was filed as active; inconclusive means small, poorly fitted or top-dose-only effect, or effect the other way, or a change in a side signal; inactive means no such curve, though single readings can be large or run the other way; the % refers to the polarisation; further: % of control where 0% means no effect
GLS inh: inhibitors of human glutaminase (GLS) | actives 0.21% (n = 410,000) | AID 624170 | O94925 | Potency, µM (top dose mostly 45.5 µM), without a hit: top-dose activity change, negative = inhibition, most hits filed as inhibitors | GLS enzymatic activity, qHTS titration; further: potency means the concentration at half of the fitted maximal effect; on the % scale 0 is the no-effect control and ±100 the full control effect
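hKGA in 45 mM KH2PO4 (pH 8.2), 0.02% Tween-20 with compound, then 1mM L-Glutamine (stock as added) plus glutamate oxidase/HRP/Amplex red coupling mix. Fluorescence read initially and after 30 min at RT; signal change reflects glutamate formation.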
MLL CXXC Fl: inhibitors of human MLL CXXC domain-DNA interaction; shares compounds with MLL CXXC-DNA inh; MLL CXXC-DNA binding, fluorescein FP; actives 70% (n = 200); Potency, µM (doses to about 345 µM), for inactives: at the top dose activity change, negative = inhibition, hits mostly inhibitors; further: potency means the concentration at half of the fitted maximal effect; nearly all actives have a fitted effect of over 80% in size
MLL CXXC TxRed: inhibitors of human MLL CXXC domain-DNA interaction, Texas Red format | shares compounds with MLL CXXC-DNA inh | MLL CXXC-DNA binding, Texas Red fluorescence polarization | Potency, µM (top dose mostly 345 µM), for the others: at the top dose activity change, negative = inhibition, hits mostly inhibitors | actives 40% (n = 200) | AID 624161; further: potency means the concentration at half of the fitted maximal effect; on the % scale 0 is the no-effect control and ±100 the full control effect; nearly all actives have a fitted effect of over 75% in size
MLL CXXC HTRF: inhibitors of human MLL CXXC domain-DNA interaction, HTRF format; shares compounds with MLL CXXC-DNA inh; MLL CXXC-DNA binding, HTRF, biochemical; actives 30% (n = 210); Potency, µM (series often up to 172 µM), for the others: at the top dose activity change, negative = inhibition, usual class: inhibitors; further: on the % scale 0 is the no-effect control and ±100 the full control effect; nearly all actives have a fitted effect of over 80% in size
GLS confirm: confirmation of human glutaminase inhibitors; shares compounds with GLS inh; biochemical glutaminase enzyme inhibition assay; Potency, µM (top dose mostly 46.1 µM), without a hit: at the highest dose activity change, negative = inhibition, most hits filed as inhibitors; 35 tested, under 10 active; AID 624261; calls by dose curve
HRP GOx counter: inhibits HRP glutamate oxidase coupled readout, glutaminase counter-screen; shares compounds with GLS inh; HRP/glutamate oxidase coupled Amplex Red fluorescence counterscreen; 35 tested, under 10 active; activity change, negative = inhibition, % at 46.1 µM
HEK293 tox: HEK-293 cytotoxicity, glutaminase hit confirmation. 35 tested, under 10 active. AID 624264. shares compounds with GLS inh. HEK-293 viability, CellTiter-Glo luminescence, 24 h. activity change, negative = cytotoxicity, % at 46.1 µM
* = called active by the depositor; ? = inconclusive; . = no result given; [ ] = dose if it differs, or a comment. Unless noted, the call rests on the fitted dose curve; in most records, active means well fitted curve in the direction sought with a large enough effect; inconclusive means small, poorly fitted or top-dose-only effect, or another doubt; inactive means no such curve, though single readings can be large; an effect the other way counts as inactive or inconclusive.

SMILES	MLL CXXC-DNA inh	Menin-MLL TR inh	Six1-Eya2 blk	CtBP-E1A inh	Menin-MLL FL inh	GLS inh	GLS confirm	HRP GOx counter	HEK293 tox	others
O=C(O)/C=C/c1ccc(S(=O)(=O)Nc2ccc3[nH]c(=O)[nH]c3c2)cc1	-6%	9%	-29	?	4	?	1%	-18	1
O=C(O)c1ccc(S(=O)(=O)Nc2ccc(O)c(Sc3nc4ccccc4s3)c2)cc1	24%	20%	-8	-1	4	?	?	?	2
CC(=O)Nc1ccc2cc3ccc(NC(C)=O)cc3nc2c1	40µM*	.	-10	-10	?	7%	.	.	.	MLL CXXC Fl=113µM*;MLL CXXC TxRed=?;MLL CXXC HTRF=-12%
C[N+]12CCCC[C@@H]1CCC(=C(c1cccs1)c1cccs1)C2 (some centres undefined)	3%	2%	.	.	-2	-3%	.	.	.
NNC(=O)c1cc2ccccc2cc1NS(=O)(=O)c1ccccc1	-8%	?	-6	4	0	?	-10%	-23	-9
COc1ccc(NS(=O)(=O)c2cc(N)ccc2N2CCCC2)cc1	.	.	-24	-8	.	?	-4%	?	-12
Cc1ccc(NC(=O)c2c(NC(=O)c3ccc(F)cc3)sc3c2CCCC3)cc1C	.	.	.	.	.	-3%	.	.	.
Cc1ccc(C)c(S(=O)(=O)Nc2ccc3oc(C)c(C(=O)O)c3c2)c1	-1%	?	-5	0	0	13µM*	?	7	-7
COP(=O)(OC)OC(c1ccc(Cl)cc1)P(=O)(OC)OC (centres undefined)	5%	18%	.	.	-3	1%	.	.	.
COc1ccccc1NS(=O)(=O)c1ccc(O)c(NC(=S)NCC2CCCO2)c1 (centres undefined)	6%	.	6	-3	3	?	12%	5	3
COc1cc2c(cc1OC)C(c1ccc(N)cc1)=NNC(=O)C2	.	11%[24.8 µM]	.	.	-6	.	.	.	.
O=C(Nc1nnc(SCc2c(Cl)cccc2Cl)s1)c1ccc2ncsc2c1	-5%	5%	.	.	10	.	.	.	.
CCCCCCCCCCC(C)(C)C(=O)Nc1c(OC)cc(OC)cc1OC	.	-22%	.	.	-2	.	.	.	.
O=c1c(Cl)c2oc3ccccc3nc-2c2ccccc12	32µM*	?	-25	-26	?	-1%	.	.	.	MLL CXXC Fl=113µM*;MLL CXXC TxRed=?;MLL CXXC HTRF=40%
CCOC(=O)C(NC(=O)c1cccnc1)(Nc1cccc(C)n1)C(F)(F)F (centres undefined)	2%	4%	4	10	4	7%	.	.	.
COc1ccc(NS(=O)(=O)c2ccc3c(c2)[C@H]2C=CC[C@H]2[C@@H](c2ccc(C(=O)O)cc2)N3)cc1	15%	?	?	-10	6	10µM*	3.3µM*	4	2
CC1(C)S[C@@H]2[C@H](NC(=O)[C@@H](N)c3ccc(O)cc3)C(=O)N2[C@H]1C(=O)O	.	9%[24.8 µM]	.	.	-3[24.8 µM]	.	.	.	.
CC(C)Cn1c(SCC(=O)NCc2ccco2)nnc1-c1ccncc1	?	5%	-5	2	0	4%	.	.	.	MLL CXXC Fl=1.6µM*;MLL CXXC TxRed=-5%;MLL CXXC HTRF=0%
Cc1ccc2c(c1)c(=O)c1ccccc1n2CCCC(=O)Nc1ccc(C)c(F)c1	.	.	.	.	.	-1%	.	.	.
COc1ccccc1NS(=O)(=O)c1cc(NC(=O)c2cc[n+]([O-])cc2)ccc1N1CCCC1	?	?	?	?	1	11µM*	5%	-4	6
O=c1cc[nH]c(=S)[nH]1	5%	10%	.	.	0	-1%	.	.	.
Cc1ccc(C)c(-n2c(CCC(=O)O)ccc2-c2ccc(Cl)cc2)c1	.	.	.	.	.	-6%	.	.	.
COC(=O)NC(c1ccco1)[C@@]1(C(=O)OC)CCCC1=O (some centres undefined)	.	-6%[11.7 µM]	.	.	-8[11.7 µM]	.	.	.	.
COC(=O)CCCC1=CC2=C(c3ccccc3)C(=O)C(C)(OC(=O)C3CCCC3)C(=O)C2=CO1 (centres undefined)	.	6%	.	.	2	.	.	.	.
CCNc1c(NC(=O)c2cc(OCC)c(OCC)c(OCC)c2)c(=O)oc2ccccc12	.	.	.	.	.	9%	.	.	.
COc1ccc(CNC(=O)CN2C(=O)CSc3ccc(S(=O)(=O)N4CCC(C)CC4)cc32)cc1	.	.	.	.	.	-11%	.	.	.
NC(CCC(=O)NCS(=O)(=O)O)C(=O)O (centres undefined)	2%	0%	.	.	4	.	.	.	.
C=CCOC(=O)C(=O)/C=C/c1csc2ccccc12	?	?	-6	-1	?	11%	.	.	.	MLL CXXC Fl=6%;MLL CXXC TxRed=?;MLL CXXC HTRF=-12%

Bioassay records from PubChem.
